Among all 360,000 compounds or so, about 11,000 (3.1%) were called active. The list comes from a sample in which actives are over-represented; it also holds similar structures and randomly drawn compounds. A number with no mark means an inactive call. Cut-off read from the data, not from the text of the source: active = activity change below about -30%; inactive = the rest.
% is set by controls: 0 for no effect and ±100 for the full control effect.

The target in the assay is D(1A) dopamine receptor (Homo sapiens) (UniProt P21728). The assay is described as follows: Antagonist of Human D 1 Dopamine Receptor: qHTS. To be noted: HEK293 TREx D1 cells, calcium flux, dopamine EC80; at 10 µM; stronger effect = lower value. The essentials: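 HEK293 T-REx cells expressing inducible, force-coupled D1 receptor; no-wash Ca dye, 30–90 min RT. Cmpd → 180 s read at 1 Hz → EC80 DA → 180 s read.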
Sequence of D(1A) dopamine receptor (Homo sapiens) (P21728 whole entry, looked up): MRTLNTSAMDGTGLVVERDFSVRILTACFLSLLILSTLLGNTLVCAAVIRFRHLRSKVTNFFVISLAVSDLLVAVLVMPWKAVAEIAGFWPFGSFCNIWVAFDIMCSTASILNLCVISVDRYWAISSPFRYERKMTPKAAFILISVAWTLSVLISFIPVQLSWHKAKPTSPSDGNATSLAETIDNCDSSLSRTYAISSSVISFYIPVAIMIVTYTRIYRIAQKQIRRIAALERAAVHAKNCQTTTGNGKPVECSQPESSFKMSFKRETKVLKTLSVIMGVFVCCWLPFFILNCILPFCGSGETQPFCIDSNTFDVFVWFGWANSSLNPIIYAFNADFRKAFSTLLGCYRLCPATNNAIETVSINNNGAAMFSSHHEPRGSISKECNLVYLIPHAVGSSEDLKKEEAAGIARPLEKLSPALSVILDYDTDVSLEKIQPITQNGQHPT
On the technique in general: In qHTS, concentration-response curves come from the screen itself.
For `CC(C)C[C@H](NC(=O)C1CCC(CNC(=O)[C@@H]2CCCN2C(=O)OC(C)(C)C)CC1)C(=O)O` (stereo partly specified), the activity change, negative = inhibition was -1.98%. To `O=C(c1cc(-c2ccc(Cl)cc2)on1)N1CCN(c2ccccc2)CC1` belongs 8.05%; to `COc1cccc(CNCCc2c[nH]c3ccccc23)c1OCc1ccccc1F`, -35.2% (active). In the case of `CN(c1ccc(O)cc1)c1nc(-c2cccnc2)cs1` it was 1.14%; in that of `Cc1ccc(NC(=O)c2ccc(S(=O)(=O)NCC3CCCO3)cc2)cc1C` (stereo unspecified), -12%. To `Cc1ccc(Nc2c3c(nc4ccccc24)CCC3)cc1` belongs -39.1% (active); to `CCCN(CCC)C(=O)C1CCCN(c2ncnc3c2nc2n3CCCCC2)C1` (stereo unspecified), 11.5%.

Consider `Cc1ccc(C)n1-c1nnc(N2CCC(C(=O)NCc3ccccc3Cl)CC2)s1`, for which the activity change, negative = inhibition was -0.53%. To `COc1ccc(OCC(=O)OCC(=O)Nc2ccc(S(=O)(=O)N3CCCCC3)cc2)cc1` belongs -15.5%. To `O=c1c(=O)n(Cc2c(F)cccc2Cl)ccn1Cc1ccccc1` belongs -3.28%; to `CCOCC(=O)NCc1ccc2c(c1)cc(C)n2C`, -38.5% (active).

`Cc1ccc2nc(N3CCN(c4cccc(Cl)c4)CC3)c3nnnn3c2c1`: the activity change, negative = inhibition is -5.5%. In the case of `COc1ccc(C(C[N+](=O)[O-])n2nc(C)cc2C)cc1` (stereo unspecified) it was 13.7%; in that of `O=c1c2ccccc2[nH]c(=S)n1CCN1CCC(=C(c2ccc(F)cc2)c2ccc(F)cc2)CC1`, -22.1%; in that of `Cc1ccc(Cl)cc1-n1ncc2c(N3CCC(C(N)=O)CC3)ncnc21`, -13.9%. In the case of `O=C(NCC1CCCO1)c1ccc(S(=O)(=O)Nc2ccc(F)cc2)cc1` (stereo unspecified) it was -8.93%; in that of `COc1ccc(CCNC(=O)c2ccccc2OCc2ccccc2)cc1`, -35% (active). In the case of `COc1ccc(-c2nc(Cn3c(=O)cc(C)c4c(C)nn(-c5ccccc5)c43)c(C)o2)cc1OC` it was 0.18%; in that of `COc1cccc(-n2c(=O)c3c(C)c(C(=O)N(C)C)sc3n(Cc3cccc(C)c3)c2=O)c1`, 4.64%; in that of `CCc1ccc2nc(N(CCCN(C)C)C(=O)c3ccc4c(c3)OCCO4)sc2c1`, -34.9% (active).

On to `CC(C)NC(=O)/C(C#N)=C\c1ccc(N(C)C)c(Br)c1`, for which the activity change, negative = inhibition was -4.83%. On to `CCN(CC)c1ccc(NS(=O)(=O)c2cc(-c3cc(C)no3)ccc2C)c(C)c1`, for which the activity change, negative = inhibition was -8.08%. Consider `COc1ccc(C(=O)Nc2nonc2-c2ccc(OC)c(OC)c2)cc1Cl`, for which the activity change, negative = inhibition is 0.206%. Regarding `O=C(CC1Oc2ccccc2NC1=O)NCc1ccc(F)cc1` (stereo unspecified), the activity change, negative = inhibition is -2.49%. In the case of `CCSc1ccccc1C(=O)Nc1ccc2c(c1)OCO2` it was 10%; in that of `N#Cc1ccc(C(c2nnnn2CCc2ccccc2)N2CCCCCC2)cc1` (stereo unspecified), 10.7%. To `COC(=O)c1sccc1NN1C(=O)c2ccccc2C1=O` belongs -47.9% (active); to `COc1cc(OC)c(NC(=O)c2cc(S(=O)(=O)N3CCCC3)cn2C)cc1Cl`, -11%; to `Cc1cc2c(s1)c1cnn(Cc3cc(F)c(Cl)cc3Cl)c(=O)c1n2C`, 3.83%. To `COc1ccc(NC(=O)Cn2c(=O)n(Cc3ccc(C(=O)NCc4ccccc4Cl)cc3)c(=O)c3ccccc32)cc1` belongs -5.19%; to `Cc1ccc2nc(N(CCN(C)C)C(=O)C3=COCCO3)sc2c1`, -34.5% (active).

Take `COc1cccc(NC(=S)N(Cc2ccc(C)cc2)Cc2ccccn2)c1`: the activity change, negative = inhibition is -4.38%.

As to `Cc1ccccc1NC(=O)Cn1c(=O)n(Cc2ccco2)c(=O)c2ccc(C(=O)NC3CCCC3)cc21`, the activity change, negative = inhibition is -18.2%. In the case of `O=S(=O)(c1ccc(Br)cc1)c1nnn2c1nc(NC1CCCCCC1)c1sccc12`, the activity change, negative = inhibition is 4.84%. In the case of `COC(=O)c1scc(-c2ccc(C)cc2)c1S(=O)(=O)Nc1cc(Cl)c(OC)cc1OC`, the activity change, negative = inhibition was 10.2%. To `CN(c1ccccc1)S(=O)(=O)c1cccc(NC(=O)Cc2ccc(Cl)cc2)c1` belongs -23.4%; to `CCN(CC)CCN(C(=O)c1cc(Cl)sc1Cl)c1nc2cc3c(cc2s1)OCO3`, -2.46%. In the case of `COC(=O)c1ccc(C2C(Oc3ccccc3C)C(=O)N2CCc2ccc(OC)c(OC)c2)cc1` (stereo unspecified) it was -49.6% (active); in that of `O=C(c1ccc(C(F)(F)F)cc1)N1CCC(c2nc(-c3ccc(S(=O)(=O)N4CCCC4)cc3)no2)CC1`, -0.206%. To `COc1ccc(C(CNC(=O)COc2ccc([N+](=O)[O-])cc2)N2CCCCC2)cc1` (stereo unspecified) belongs 6.98%; to `Cc1cc(NC(=O)CC(C)C)cc(-c2nc3ncccc3o2)c1O`, 13.5%; to `COc1ccc(F)cc1S(=O)(=O)NCC(c1ccc2c(c1)OCO2)N1CCN(C)CC1` (stereo unspecified), -2.95%. `CC1=C(C(=O)OCc2ccc(C)cc2)C(c2ccccc2Cl)CC(=O)N1` (stereo unspecified): the activity change, negative = inhibition was -1.32%. To `COc1ccc(C2/C(=C(/O)c3ccccc3)C(=O)C(=O)N2c2ncccn2)cc1OC` (stereo unspecified) belongs 2.93%; to `Cc1csc2nc(COC(=O)c3ccc(NC(=O)COc4ccccc4F)cc3)cc(=O)n12`, -26.3%.

For `CCn1cc(C(=O)NCc2ccccc2)c(=O)c2cc(S(=O)(=O)N3CCCCC3)ccc21`, the activity change, negative = inhibition was 1.17%. To `CN1CN(C)c2ccc([N+](=O)[O-])c3cccc1c23` belongs 1.14%; to `Fc1ccccc1C(c1nnnn1Cc1ccc2c(c1)OCO2)N1CCN(Cc2ccccc2)CC1` (stereo unspecified), 19.9%. In the case of `Cc1cc(/C=C2\SC(=Nc3ccc(N4CCOCC4)cc3)N(C)C2=O)c(C)n1-c1cccnc1` it was -38% (active); in that of `CC1=CC(=C(C#N)c2nc3ccccc3s2)C=C(C)N1c1ccc(F)cc1F`, -3.42%. As for `O=CN1CCN(C(=O)c2ccc3c(c2)OCO3)CC1`, the activity change, negative = inhibition is 11.7%. To `COc1cccc(CN2CCc3nc(SCC(=O)Nc4ccccc4)[nH]c(=O)c3C2)c1` belongs 3.64%; to `CCOc1cc2[nH]c(=O)n(Cc3ccc(C(=O)NCCN(CC)CC)cc3)c(=O)c2cc1OCC`, 5.18%. In the case of `COc1ccc(S(=O)(=O)Nc2cc3c(C(=O)OC(C)C)c(C)oc3c3ccccc23)cc1` it was -3.34%; in that of `O=C(NCCCN1CCN(c2ccc(F)cc2)CC1)Nc1ccc([N+](=O)[O-])cc1`, -54.6% (active); in that of `COc1ccc(C(=O)COC(=O)c2ccc3ccccc3n2)cc1`, -5.41%.

These data come from PubChem BioAssay AID504652 (National Center for Advancing Translational Sciences (NCATS), 2011).
